Reference: PubChem BioAssay
Activity calls are given as the source filed them. Unless noted, the rule behind the calls is not given here.

Key:
[1] = A549 cell viability effects, profiling panel, calcein-AM fluorescence, 48 h, basal (AID 1162); conditions: higher = more signal; note: test concentration not given here
[2] = adipocyte viability effects, profiling panel, cell-based, 3T3-L1 adipocytes, calcein-AM fluorescence, 48 h, basal (AID 1163); conditions: 3T3-L1 adipocytes viability, higher = more signal; note: test concentration not given here
[3] = HepG2 cell viability effects, profiling panel, calcein-AM fluorescence, 48 h, basal (AID 1164); conditions: higher = more signal; note: test concentration not given here
[4] = MM1S cell viability effects, profiling panel, calcein-AM fluorescence, 48 h, basal (AID 1165); conditions: higher = more signal;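 note: viability of MM1S multiple myeloma cells under basal unstimulated conditions; test concentration not given here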
[5] = basal RPMI8226 viability, no added stimulus, profiling panel, cell-based, calcein-AM fluorescence, 48 h, PK04 Diversity Set (AID 1166); conditions: RPMI8226 myeloma viability, higher = more signal;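 note: cells grown under basal conditions without added stimulus; test concentration not given here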
[6] = basal HepG2 mitochondrial membrane potential changes, profiling panel, cell-based, JC-1 fluorescence, 24 h, 100 nL compound (AID 1167); conditions: higher = more signal; note: test concentration not given here
[7] = basal 3T3-L1 adipocyte mitochondrial potential changes, profiling panel, cell-based, JC-1 fluorescence, 3T3-L1 adipocytes, 24 h, 100 nL compound (AID 1168); conditions: JC-1 mitochondrial fluorescence, higher = more signal, called active from +8 up or from −8 down; note: test concentration not given here
[8] = basal RPMI8226 mitochondrial membrane potential changes, profiling panel, cell-based, JC-1 fluorescence, 24 h, 100 nL compound (AID 1169); conditions: RPMI8226 myeloma, JC-1 mitochondrial potential fluorescence, higher = more signal; note: test concentration not given here
[9] = basal MM1S mitochondrial membrane potential changes, profiling panel, cell-based, JC-1 fluorescence, 24 h, 100 nL compound (AID 1170); conditions: higher = more signal; note: test concentration not given here
[10] = A549 lung cancer cell viability effects, profiling panel, resazurin fluorescence, 24 h, PK04 Diversity Set (AID 1171); conditions: higher = more signal, called active from +8 up or from −8 down; note: test concentration not given here
[11] = HepG2 liver cancer cell viability effects, profiling panel, resazurin fluorescence, 24 h, PK04 Diversity Set (AID 1172); conditions: higher = more signal; note: test concentration not given here
[12] = basal S. cerevisiae growth modulation, no modifier, primary screen, OD600, strain BY4716, 24 h, basal condition (AID 1173); conditions: OD600, 24 h, higher = more signal, called active from +8 up or from −8 down
[13] = MM1S myeloma cell viability, profiling panel, resazurin fluorescence, basal, 24 h, PK04 Diversity Set (AID 1174); conditions: higher = more signal, called active from +8 up or from −8 down;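 note: MM1S multiple myeloma cell line; test concentration not given here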
[14] = molecular target: Dihydroorotate dehydrogenase (quinone), mitochondrial (Plasmodium falciparum (isolate 3D7)) (UniProt Q08210); assay: PfDHODH enzyme inhibitors, primary screen, biochemical, C-terminal His tag, absorbance 600 nm (AID 1175); conditions: DCIP absorbance 600 nm, higher = more signal, called active from +8 up or from −8 down;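 note: recombinant parasite enzyme with a five histidine tag at its C terminus; test concentration not given here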
Chain of Dihydroorotate dehydrogenase (quinone), mitochondrial (Plasmodium falciparum (isolate 3D7)) (Q08210 whole entry, looked up): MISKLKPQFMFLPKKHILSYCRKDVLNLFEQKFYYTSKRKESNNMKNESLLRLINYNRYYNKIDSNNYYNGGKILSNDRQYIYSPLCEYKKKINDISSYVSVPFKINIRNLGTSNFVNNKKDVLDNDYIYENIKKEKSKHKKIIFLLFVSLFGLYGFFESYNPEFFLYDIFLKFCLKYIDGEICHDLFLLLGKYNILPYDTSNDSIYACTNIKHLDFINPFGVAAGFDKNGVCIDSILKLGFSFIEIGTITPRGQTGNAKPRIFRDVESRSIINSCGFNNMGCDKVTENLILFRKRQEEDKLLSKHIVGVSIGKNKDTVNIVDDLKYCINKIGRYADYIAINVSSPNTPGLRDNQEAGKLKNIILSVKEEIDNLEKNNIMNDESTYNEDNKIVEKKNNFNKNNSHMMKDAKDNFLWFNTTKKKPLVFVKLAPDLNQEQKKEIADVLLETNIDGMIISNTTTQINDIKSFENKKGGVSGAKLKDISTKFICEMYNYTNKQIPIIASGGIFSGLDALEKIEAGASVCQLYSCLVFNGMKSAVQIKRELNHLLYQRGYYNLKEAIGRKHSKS

[15] = P. aeruginosa biofilm formation inhibitors, primary screen, strain PAO1, LB-PBS medium, absorbance 600 nm (AID 1176); note: test concentration not given here; conditions: P. aeruginosa PAO1 growth/biofilm, A600, 12 h; higher = more signal
[16] = S. cerevisiae RM11-1a growth modifiers, primary screen, strain RM11-1a, OD600, basal, 24 h (AID 1177); conditions: OD600, 24 h, higher = more signal, called active from +8 up or from −8 down;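 note: cultures grown under basal conditions with no added stressor; test concentration not given here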
[17] = E. coli acrAB mutant growth effects, primary screen, E. coli filamentation inducers, strain DRC39, OD650, 24 h (AID 1178); conditions: higher = more signal, called active from +8 up or from −8 down;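 note: growth measured as culture turbidity by optical density at 650 nm; test concentration not given here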
[18] = E. coli acrAB mutant growth effects, primary screen, E. coli filamentation inducers, strain DRC39, OD650, 48 h (AID 1179);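 note: screen aims at cell division blockers that make cells filament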; conditions: E. coli DRC39 delta-acrAB growth, higher = more signal, called active from +8 up or from −8 down
[19] = RPMI8226 myeloma cell viability, profiling panel, resazurin fluorescence, basal, 24 h, PK04 Diversity Set (AID 1180); conditions: higher = more signal;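 note: RPMI8826 multiple myeloma cell line at 5000 cells per well; test concentration not given here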
[20] = molecular target: E3 ubiquitin-protein ligase XIAP (Homo sapiens) (UniProt P98170); assay: XIAP binders, primary screen, biophysical, small-molecule microarray, fluorescence 635 nm (AID 1181); conditions: small-molecule microarray binding, higher = more signal;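 note: score merges 667 nm emission and signal to noise over triplicate slides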
Chain of E3 ubiquitin-protein ligase XIAP (Homo sapiens) (P98170 whole entry, looked up): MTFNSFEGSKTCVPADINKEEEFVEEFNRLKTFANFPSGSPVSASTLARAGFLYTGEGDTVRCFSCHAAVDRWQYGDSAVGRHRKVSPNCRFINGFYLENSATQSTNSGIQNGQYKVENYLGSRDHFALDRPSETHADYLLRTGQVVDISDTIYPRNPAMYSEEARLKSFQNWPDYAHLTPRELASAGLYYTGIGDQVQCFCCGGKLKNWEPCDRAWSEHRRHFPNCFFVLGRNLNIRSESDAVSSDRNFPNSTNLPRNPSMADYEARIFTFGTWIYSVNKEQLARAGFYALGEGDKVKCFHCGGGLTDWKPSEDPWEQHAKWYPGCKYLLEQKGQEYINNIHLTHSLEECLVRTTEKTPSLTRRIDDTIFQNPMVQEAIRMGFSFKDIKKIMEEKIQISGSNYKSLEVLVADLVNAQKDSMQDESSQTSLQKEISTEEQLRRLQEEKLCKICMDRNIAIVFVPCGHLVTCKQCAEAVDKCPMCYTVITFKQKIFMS

Compound | z-score [1] | z-score [2] | z-score [3] | z-score [4] | z-score [5] | z-score [6] | z-score [7] | z-score [8] | z-score [9] | z-score [10] | z-score [11] | z-score [12] | z-score [13] | composite z-score [14] | z-score [15] | z-score [16] | z-score [17] | z-score [18] | z-score [19] | composite z-score [20]
O=C(CS)NCCCCCCNC(=O)[C@H]1C[C@H]2C(=O)N[C@@H](Cc3ccccc3)C(=O)N2[C@H]1c1ccc(O)cc1 | 0.215 | 0.0724 | -0.521 | -1.51 | 0.388 | -1.57 | -1.09 (inactive) | -0.254 | 0.046 | 1.26 (inactive) | 0.504 | 0.588 (inactive) | -0.619 (inactive) | -0.0269 (inactive) | 0.836 (inactive) | 0.252 (inactive) | 0.0577 (inactive) | -0.983 (inactive) | 0.158 | -0.166
O=C(NCc1ccccc1)[C@@H]1c2ccccc2C(=O)N(Cc2ccccc2C(F)(F)F)[C@H]1c1ccc(CO)cc1 | 0.369 | 0.275 | 1.53 | 0.0209 | -0.133 | 2.36 | -0.182 (inactive) | 0.744 | -0.962 | -0.307 (inactive) | -0.431 | 0.036 (inactive) | -0.433 (inactive) | 0.154 (inactive) | 1.19 (inactive) | 0.0858 (inactive) | 0.232 (inactive) | 0.56 (inactive) | -0.137 | -0.107
CC[C@H]1C2=C3C(CC[C@H]4C(OCc5ccc(F)cc5C(F)(F)F)OC[C@](C)([C@@H]34)N(C(=O)OC(C)(C)C)C2)C(COC)C1COC (stereo not given in full) | -0.266 | -0.851 | 0.309 | 0.0661 | -0.307 | 1.38 | -0.159 (inactive) | -0.182 | -1.53 | -0.515 (inactive) | -0.983 | 0.9 (inactive) | -1.31 (inactive) | -0.0058 (inactive) | -0.126 (inactive) | 0.628 (inactive) | -0.543 (inactive) | 0.0886 (inactive) | -0.932 | -0.0838
Cc1ccc(S[C@]2(C(=O)NCC(F)(F)F)CC(=O)N(Cc3ccccc3)[C@@H]2c2ccc(CO)cc2I)cc1 | 0.208 | -0.649 | -0.425 | -1.84 | -2.08 | -1.75 | -0.68 (inactive) | -0.797 | -1.59 | 0.589 (inactive) | 0.448 | -3.93 (inactive) | -3.15 (inactive) | 0.343 (inactive) | 0.848 (inactive) | -1.55 (inactive) | 0.531 (inactive) | 0.562 (inactive) | -2.27 | 0.0338
[N-]=[N+]=NCc1ccccc1[C@@H]1OC(c2ccc(OCCCO)cc2)=N[C@]1(CCS(=O)(=O)c1ccccc1)C(=O)NCC(O)CO (stereo not given in full) | 1.3 | 0.273 | 1.4 | 0.481 | 1.67 | -0.142 | 0.0693 (inactive) | -0.0493 | -0.198 | -0.911 (inactive) | -0.618 | -0.543 (inactive) | -0.121 (inactive) | -0.716 (inactive) | 0.563 (inactive) | -0.397 (inactive) | 0.488 (inactive) | 1.2 (inactive) | -0.471 | 0.0731
COc1ccc([Si](C)(C)[C@H]2[C@H](CCn3cc([C@H](O)c4ccccc4)nn3)O[C@@]3(C(=O)N(Cc4ccc(N5C(=O)c6cccc7cccc5c67)cc4)c4ccccc43)[C@@H]2C)cc1 | 0.332 | -0.488 | 1.02 | -0.702 | -0.74 | 1.58 | -0.526 (inactive) | -0.296 | 0.516 | -1.26 (inactive) | -0.0876 | 0.0957 (inactive) | -1.96 (inactive) | 0.468 (inactive) | 1.03 (inactive) | 1.26 (inactive) | 1.57 (inactive) | 1.45 (inactive) | -0.761 | -0.031
COc1cc2c(cc1OC)CN(C(=O)[C@@H]1[C@H]3C(=O)O[C@H](c4ccccc4)[C@H](c4ccccc4)N3[C@H](c3ccc(OCCO)cc3)[C@@]13C(=O)Nc1ccccc13)CC2 | 1.47 | 1.04 | 1.35 | 0.48 | 0.834 | -0.221 | 0.876 (inactive) | -0.592 | -1.17 | 0.319 (inactive) | -0.44 | 1.39 (inactive) | -1.54 (inactive) | -1.09 (inactive) | 3.15 (inactive) | 4.05 (inactive) | 0.144 (inactive) | 0.919 (inactive) | -0.0976 | -0.0763
COCCOC(=O)N1C(=O)[C@@]2(c3cc(C#CC4=CCCCC4)ccc31)[C@H](c1ccccc1OCCO)N1[C@H](c3ccccc3)[C@H](c3ccccc3)OC(=O)[C@H]1[C@@H]2C(=O)N1CCCCCCC1 | -2.1 | 0.443 | -0.599 | -2.38 | -2.38 | 0.737 | 0.262 (inactive) | -0.934 | -1.31 | 0.0309 (inactive) | 0.133 | 1.86 (inactive) | -4.58 (inactive) | 0.668 (inactive) | 0.365 (inactive) | 2.01 (inactive) | 0.105 (inactive) | -1.32 (inactive) | -3.11 | -0.0663
C#CCN([C@@H](Cc1ccc(O)cc1)C(=O)OC)[C@@H](/C=C/C1CC1)[C@H](O)Cc1ccccc1 | -3.21 | -0.0073 | -3.12 | -3.28 | -4.06 | -3.58 | -0.0474 (inactive) | -1.2 | -1.58 | -0.2 (inactive) | -1.12 | -2.71 (inactive) | -0.758 (inactive) | -0.228 (inactive) | -0.672 (inactive) | -0.136 (inactive) | -0.933 (inactive) | -0.737 (inactive) | -0.61 | 0.798
